Assay results from PubChem BioAssay AID1159580 (chemical genetic matrix, 2015).
The whole screen tested about 5,500 compounds, of which about 2,000 (36%) were called active. Roughly 18% stayed inconclusive and do not appear here. No stated cut-off is given here; in the data, active means normalized growth mostly below about 0.91 (no sharp cut-off); inconclusive means no clear call, values can overlap the other calls; inactive means mostly above about 0.92. Some of the results follow.

Assay: chemical genetic growth profiling, strain panel (AID 1159580);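 further: tested at 20 µM; growth read once vehicle control cultures reached saturation at 30 °C; 1 = growth at the plate median or of vehicle wells; lower values mean less growth of the strain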
Conditions: growth OD
[1] = S. cerevisiae deletion strains, locus YDL101C, strain DUN1, active compounds read low
[2] = S. cerevisiae deletion strains, locus YHR030C, strain SLT2, active compounds read low
[3] = S. cerevisiae deletion strains, locus YAR019C, strain CDC15, active compounds read low
[4] = S. cerevisiae deletion strains, locus YBL105C, strain PKC1, active compounds read low
[5] = S. cerevisiae deletion strains, locus YBR135W, strain CKS1, active compounds read low
[6] = S. cerevisiae deletion strains, locus YBR136W, strain MEC1, active compounds read low
[7] = S. cerevisiae deletion strains, locus YBR160W, strain CDC28, active compounds read low
[8] = S. cerevisiae deletion strains, locus YDL017W, strain CDC7, active compounds read low
[9] = S. cerevisiae deletion strains, locus YDL028C, strain MPS1, active compounds read low
[10] = S. cerevisiae deletion strains, locus YDL108W, strain KIN28, active compounds read low
[11] = S. cerevisiae deletion strains, locus YDL132W, strain cdc53, active compounds read low
[12] = S. cerevisiae deletion strains, locus YDL214C, strain PRR2, active compounds read low
[13] = S. cerevisiae deletion strains, locus YDR052C, strain DBF4, active compounds read low
[14] = S. cerevisiae deletion strains, locus YDR054C, strain cdc34, active compounds read low
[15] = S. cerevisiae deletion strains, locus YDR226W, strain ADK1, active compounds read low
[16] = S. cerevisiae deletion strains, locus YDR477W, strain SNF1, active compounds read low
[17] = S. cerevisiae deletion strains, locus YER123W, strain YCK3, active compounds read low
[18] = S. cerevisiae deletion strains, locus YER133W, strain GLC7, active compounds read low
[19] = S. cerevisiae deletion strains, locus YFL009W, strain cdc4, active compounds read low
[20] = S. cerevisiae deletion strains, locus YFL029C, strain CAK1, active compounds read low
[21] = S. cerevisiae deletion strains, locus YFR003C, strain YPI1, active compounds read low
[22] = S. cerevisiae deletion strains, locus YFR019W, strain FAB1, active compounds read low
[23] = S. cerevisiae deletion strains, locus YFR028C, strain CDC14, active compounds read low
[24] = S. cerevisiae deletion strains, locus YGR040W, strain KSS1, active compounds read low
[25] = S. cerevisiae deletion strains, locus YGR052W, strain FMP48, active compounds read low
[26] = S. cerevisiae deletion strains, locus YGR092W, strain DBF2, active compounds read low
[27] = S. cerevisiae deletion strains, locus YHR079C, strain IRE1, active compounds read low
[28] = S. cerevisiae deletion strains, locus YHR082C, strain KSP1, active compounds read low
[29] = S. cerevisiae deletion strains, locus YHR205W, strain SCH9, active compounds read low
[30] = S. cerevisiae deletion strains, locus YIL147C, strain SLN1, active compounds read low
[31] = S. cerevisiae deletion strains, locus YJL095W, strain BCK1, active compounds read low
[32] = S. cerevisiae deletion strains, locus YJL128C, strain PBS2, active compounds read low
[33] = S. cerevisiae deletion strains, locus YJL157C, strain FAR1, active compounds read low
[34] = S. cerevisiae deletion strains, locus YJR016C, strain ILV3, active compounds read low
[35] = S. cerevisiae deletion strains, locus YJR066W, strain TOR1 (second series), active compounds read low
[36] = S. cerevisiae deletion strains, locus YJR066W, strain TOR1, active compounds read low
[37] = S. cerevisiae deletion strains, locus YKL048C, strain ELM1, active compounds read low
[38] = S. cerevisiae deletion strains, locus YKL067W, strain YNK1, active compounds read low
[39] = S. cerevisiae deletion strains, locus YKL101W, strain HSL1, active compounds read low
[40] = S. cerevisiae deletion strains, locus YKL193C, strain SDS22, active compounds read low
[41] = S. cerevisiae deletion strains, locus YKL203C, strain TOR2, active compounds read low
[42] = S. cerevisiae deletion strains, locus YLR113W, strain HOG1, active compounds read low
[43] = S. cerevisiae deletion strains, locus YLR133W, strain CKI1, active compounds read low
[44] = S. cerevisiae deletion strains, locus YLR403W, strain SFP1, active compounds read low
[45] = S. cerevisiae deletion strains, locus YML070W, strain DAK1, active compounds read low
[46] = S. cerevisiae deletion strains, locus YMR001C, strain CDC5, active compounds read low
[47] = S. cerevisiae deletion strains, locus YMR205C, strain PFK2 (second series), active compounds read low
[48] = S. cerevisiae deletion strains, locus YMR277W, strain FCP1, active compounds read low
[49] = S. cerevisiae deletion strains, locus YNL006W, strain LST8, active compounds read low
[50] = S. cerevisiae deletion strains, locus YNL020C, strain ARK1, active compounds read low
[51] = S. cerevisiae deletion strains, locus YNL161W, strain CBK1, active compounds read low
[52] = S. cerevisiae deletion strains, locus YNL183C, strain NPR1, active compounds read low
[53] = S. cerevisiae deletion strains, locus YNL207W, strain RIO2, active compounds read low
[54] = S. cerevisiae deletion strains, locus YNL222W, strain SSU72, active compounds read low
[55] = S. cerevisiae deletion strains, locus YNL307C, strain MCK1 (second series), active compounds read low
[56] = S. cerevisiae deletion strains, locus YOL078W, strain AVO1, active compounds read low
[57] = S. cerevisiae deletion strains, locus YOL136C, strain PFK27, active compounds read low
[58] = S. cerevisiae deletion strains, locus YOR061W, strain CKA2, active compounds read low
[59] = S. cerevisiae deletion strains, locus YOR119C, strain RIO1, active compounds read low
[60] = S. cerevisiae deletion strains, locus YOR231W, strain MKK1, active compounds read low
[61] = S. cerevisiae deletion strains, locus YOR329C, strain SCD5, active compounds read low
[62] = S. cerevisiae deletion strains, locus YPL031C, strain PHO85, active compounds read low
[63] = S. cerevisiae deletion strains, locus YPL153C, strain RAD53, active compounds read low
[64] = S. cerevisiae deletion strains, locus YPL204W, strain HRR25, active compounds read low
[65] = S. cerevisiae deletion strains, locus YPL209C, strain IPL1, active compounds read low
[66] = S. cerevisiae deletion strains, locus YPL256C, strain CLN2, active compounds read low
[67] = S. cerevisiae deletion strains, locus YPR025C, strain CCL1, active compounds read low
[68] = S. cerevisiae deletion strains, locus YPR106W, strain ISR1, active compounds read low
[69] = S. cerevisiae deletion strains, locus YPR111W, strain DBF20, active compounds read low
[70] = S. cerevisiae deletion strains, strain NNK1, active compounds read low
[71] = S. cerevisiae deletion strains, strain TSCII, active compounds read low

Measured: normalized growth

CCCOc1ccccc1/C=N\NC(=S)Nc1cccc(F)c1
inactive: S. cerevisiae deletion strains, locus YAL013W, strain DEP1, active compounds read low 0.999 | S. cerevisiae deletion strains, locus YBR229C, strain ROT2, active compounds read low 1.02 | S. cerevisiae deletion strains, locus YCL061C, strain MRC1, active compounds read low 1.01 | [1] 1.04 | S. cerevisiae deletion strains, locus YDR150W, strain NUM1, active compounds read low 1 | S. cerevisiae deletion strains, locus YEL061C, strain CIN8, active compounds read low 1 | S. cerevisiae deletion strains, locus YGR078C, strain PAC10, active compounds read low 1 | S. cerevisiae deletion strains, locus YGR229C, strain SMI1, active compounds read low 1.01 | [2] 0.921 | S. cerevisiae deletion strains, locus YHR087W, strain rtc3, active compounds read low 1.03 | S. cerevisiae deletion strains, locus YJL187C, strain SWE1, active compounds read low 1 | S. cerevisiae deletion strains, locus YJR043C, strain POL32, active compounds read low 1.01 | S. cerevisiae deletion strains, locus YJR075W, strain HOC1, active compounds read low 1.08 | S. cerevisiae deletion strains, locus YLR039C, strain RIC1, active compounds read low 1.02 | S. cerevisiae deletion strains, locus YLR058C, strain SHM2 (second series), active compounds read low 1 | S. cerevisiae deletion strains, locus YLR085C, strain ARP6, active compounds read low 0.882 | S. cerevisiae deletion strains, locus YLR262C, strain YPT6, active compounds read low 1.02 | S. cerevisiae deletion strains, locus YML094W, strain GIM5, active compounds read low 1.01 | S. cerevisiae deletion strains, locus YMR219W, strain ESC1, active compounds read low 1.01 | S. cerevisiae deletion strains, locus YMR263W, strain SAP30, active compounds read low 0.966 | S. cerevisiae deletion strains, locus YMR307W, strain GAS1, active compounds read low 0.93 | S. cerevisiae deletion strains, locus YNL153C, strain GIM3, active compounds read low 1 | S. cerevisiae deletion strains, locus YNL298W, strain CLA4 (second series), active compounds read low 0.983 | S. cerevisiae deletion strains, locus YNL322C, strain KRE1, active compounds read low 1.03 | S. cerevisiae deletion strains, locus YNR030W, strain Alg12, active compounds read low 0.988 | S. cerevisiae deletion strains, locus YPL055C, strain LGE1, active compounds read low 0.945 | S. cerevisiae deletion strains, locus YPL241C, strain CIN2, active compounds read low 0.996 | S. cerevisiae deletion strains, locus YPR135W, strain CTF4, active compounds read low 0.987 | S. cerevisiae strains, strain wild type, active compounds read low 1

Cc1cccc(NC(=S)N/N=C\c2ccc(F)cc2)c1
active: [2] 0.821 | [35] 0.601 | [42] 0.847 | [66] 0.843
inactive: [3] 0.96 | [4] 0.966 | [5] 0.966 | [6] 0.965 | [7] 0.958 | [8] 0.958 | [9] 0.958 | [1] 0.967 | [10] 0.962 | [11] 0.934 | [12] 0.867 | [13] 0.956 | [14] 0.938 | [15] 0.952 | [16] 0.835 | [17] 0.806 | [18] 0.847 | [19] 0.953 | [20] 0.954 | [21] 0.972 | [22] 0.919 | [23] 0.954 | [24] 0.824 | [25] 0.871 | [26] 0.691 | [27] 0.762 | [28] 0.825 | [29] 0.874 | [30] 0.963 | [31] 0.834 | [32] 0.98 | [33] 0.876 | [34] 0.961 | [36] 0.773 | [37] 0.919 | [38] 0.9 | [39] 0.884 | [40] 0.961 | [41] 0.844 | [43] 0.847 | [44] 0.789 | [45] 0.88 | [46] 0.965 | [47] 0.879 | [48] 0.958 | [49] 0.967 | [50] 0.853 | [51] 0.969 | [52] 0.749 | [53] 0.946 | [54] 0.965 | [55] 0.788 | [56] 0.953 | [57] 0.844 | [58] 0.839 | [59] 0.915 | [60] 0.843 | [61] 0.959 | [62] 0.794 | [63] 0.773 | [64] 0.795 | [65] 0.964 | [67] 0.961 | [68] 0.968 | [69] 0.965 | [70] 0.967 | [71] 0.961

O=C(/C=C/c1ccc2c(c1)OCO2)Nc1ccc(Br)cc1
active: [42] 0.754
inactive: [3] 0.962 | [4] 0.962 | [5] 0.972 | [6] 0.961 | [7] 0.967 | [8] 0.964 | [9] 0.962 | [1] 0.955 | [10] 0.961 | [11] 0.96 | [12] 0.922 | [13] 0.953 | [14] 0.958 | [15] 0.968 | [16] 0.962 | [17] 0.9 | [18] 0.976 | [19] 0.954 | [20] 0.962 | [21] 0.957 | [22] 0.987 | [23] 0.955 | [24] 0.95 | [25] 0.909 | [26] 0.767 | [2] 0.86 | [27] 0.872 | [28] 0.965 | [29] 0.791 | [30] 0.962 | [31] 0.77 | [32] 0.918 | [33] 0.974 | [34] 0.958 | [35] 0.972 | [36] 0.912 | [37] 0.931 | [38] 0.932 | [39] 0.933 | [40] 0.954 | [41] 1.03 | [43] 0.96 | [44] 0.927 | [45] 0.9 | [46] 0.957 | [47] 0.938 | [48] 0.959 | [49] 0.974 | [50] 0.955 | [51] 0.971 | [52] 0.889 | [53] 0.953 | [54] 0.966 | [55] 0.854 | [56] 0.945 | [57] 0.889 | [58] 0.973 | [59] 1.02 | [60] 0.847 | [61] 0.963 | [62] 0.962 | [63] 0.97 | [64] 0.95 | [65] 0.963 | [66] 0.954 | [67] 0.958 | [68] 0.946 | [69] 0.925 | [70] 0.939 | [71] 0.968
